Among the data in ChEMBL document CHEMBL3988442, “University of Dundee, Small-Polar-MMV Screening Library” (2021) are Percent Effect values, retold here.

The target in test [1] is T1, Aspartate--tRNA(Asp/Asn) ligase (Mycobacterium tuberculosis (strain ATCC 25618 / H37Rv)) (UniProt P9WFW3). Also: in the data most compounds retested in dose-response had high values.
T1 sequence (whole entry): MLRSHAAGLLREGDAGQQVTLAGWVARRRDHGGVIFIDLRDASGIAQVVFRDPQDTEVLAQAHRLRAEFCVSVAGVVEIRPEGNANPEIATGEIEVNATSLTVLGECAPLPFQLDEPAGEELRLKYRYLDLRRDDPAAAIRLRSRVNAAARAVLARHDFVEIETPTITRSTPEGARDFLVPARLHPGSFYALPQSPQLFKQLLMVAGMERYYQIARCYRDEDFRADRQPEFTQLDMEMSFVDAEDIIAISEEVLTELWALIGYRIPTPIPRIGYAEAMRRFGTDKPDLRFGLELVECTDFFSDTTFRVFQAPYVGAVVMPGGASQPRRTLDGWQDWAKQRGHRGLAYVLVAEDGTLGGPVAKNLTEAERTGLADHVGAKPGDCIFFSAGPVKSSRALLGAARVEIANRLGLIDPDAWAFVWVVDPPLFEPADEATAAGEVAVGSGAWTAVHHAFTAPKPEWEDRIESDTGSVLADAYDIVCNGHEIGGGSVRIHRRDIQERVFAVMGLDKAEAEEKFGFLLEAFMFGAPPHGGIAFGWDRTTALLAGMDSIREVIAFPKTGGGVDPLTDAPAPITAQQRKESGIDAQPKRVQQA
Nature of the test: Assay for Asp RNA synthetase-1 from Mycobacterium tuberculosis. The note with it: 30 µM. Details: scale not given: direction of the effect not stated beside the values. The class given is functional.

Test [2] addresses Shiga toxin 2 (Escherichia coli O157:H7) (UniProt P09385+P09386). Nature of the test: E. coli 0.157:H7 Shiga Toxin SOP - stx2 screening assay. The test is classed as functional. Details: scale not given: direction of the effect not stated beside the values. The note with it: 30 µM.

Regarding `CCc1ncnc2c1CCN(C(=O)N1CCCC1)CC2`, the Percent Effect in test [1] is 1.98%; in test [2], -14%.

In the case of `CCOc1ccc(-n2nnc(C(=O)O)c2-c2ccncc2)cc1`, the Percent Effect in test [1] is 3.77%; in test [2] it was -21.9%.

Turning to `CN(C)CC1(O)CCN(S(=O)(=O)c2ccc(F)c(F)c2)C1` (stereo unspecified), the Percent Effect in test [1] is -2.99%; in test [2] it was 4.61%.
